Most compounds without a hit are left out; they make up all but 1.9% or so of the library.
Menin-MLL FL inh = inhibitors of human menin-MLL interaction, wild-type MLL peptide; Fluorescence polarization, fluorescein-MLL peptide displacement from menin; FP activity change, % at 61.4 µM; 290,000 tested, under 10 active; active means well fitted curve in the direction sought with a large enough effect in the polarisation, not every such curve was filed as active; inconclusive means small, poorly fitted or top-dose-only effect, or effect the other way, or a change in a side signal; inactive means no such curve, though single readings can be large or run the other way; the % refers to the polarisation; further: % of control where 0% means no effect
Epigenetic derep = epigenetic control regulation, reporter derepression | murine LDR cells, GFP reporter derepression, 30 h | Potency, µM (titrated, usually from 53.9 µM), for the others: at the top dose GFP activation, hits mostly activators | 280,000 compounds, 0.2% hits; active means well fitted activation curve with a large enough effect; inconclusive means small, poorly fitted or top-dose-only effect; further: potency means the concentration at half of the fitted maximal effect; % of control where 0% means no effect; nearly all actives have a fitted effect of over 60% in size
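In this reporter-derepression format, murine cells bearing a silenced integrated CMV-GFP locus incubate with test compound (30 h, 37 C), then are washed and imaged; fluorescent objects of 20–120 um count as induced cells.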
ClpP mod = qHTS Assay for Activators of ClpP | ATP-dependent Clp protease proteolytic subunit (Bacillus subtilis (strain 168)), P80244 | purified B. subtilis ClpP, FRET peptide cleavage, 20 min | Potency, µM (titrated, usually from 57.5 µM), without a hit: top-dose activity change, negative = active | 340,000 compounds, 1.9% hits | AID 651965, 2013; active means well fitted falling curve with a large enough effect; inconclusive means small, poorly fitted or top-dose-only effect; inactive means no such curve, though single readings can be large or run the other way; further: potency means the concentration at half of the fitted maximal effect; the source files actives as falling curves though it sought activators and does not explain the sign; nearly all actives have a fitted effect of over 65% in size
Target sequence (P80244 whole entry, looked up): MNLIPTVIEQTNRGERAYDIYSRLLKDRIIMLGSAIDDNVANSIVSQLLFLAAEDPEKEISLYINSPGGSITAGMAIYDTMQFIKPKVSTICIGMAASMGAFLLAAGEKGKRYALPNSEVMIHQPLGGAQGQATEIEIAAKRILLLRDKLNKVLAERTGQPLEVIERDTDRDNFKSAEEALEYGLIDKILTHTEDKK
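FRET quenching reversal measured ClpP activation: 10 microg/mL B. subtilis ClpP at pH 8 with the FRET-FV decapeptide, read at 430 nm after 320 nm excitation. The 20-min minus 0-min signal was scaled between DMSO/no-enzyme wells and ADEP (5.8 microM final).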
Menin-MLL TR inh = displaces Texas Red mutant MLL peptide from human menin; O00255; Menin + Texas Red MLL mutant peptide, fluorescence polarization; Potency, µM (titrated, usually from 61.6 µM), for inactives: at the top dose FP activity change, negative = inhibition, hits mostly inhibitors; 270,000 compounds, 0.23% hits; AID 1768; active means well fitted inhibition curve with a large enough effect in the polarisation, with a control signal flat, not every such curve was filed as active; inconclusive means small, poorly fitted or top-dose-only effect, or effect the other way, or a change in a side signal; inactive means no such curve, though single readings can be large or run the other way; the % refers to the polarisation; further: potency means the concentration at half of the fitted maximal effect; % of control where 0% means no effect
CXXC DNA block = blocks binding of human MLL CXXC domain to DNA. Q03164. MLL-CXXC / FITC-HOXA9 DNA fluorescence polarization. Potency, µM (highest dose often 115 µM), without a hit: top-dose activity change, negative = inhibition, usual class: inhibitors. 290,000 compounds, 0.037% hits. AID 2662; active means well fitted inhibition curve with a large enough effect in the polarisation, with a control signal flat, not every such curve was filed as active; inconclusive means small, poorly fitted or top-dose-only effect, or effect the other way, or a change in a side signal; inactive means no such curve, though single readings can be large or run the other way; the % refers to the polarisation; further: potency means the concentration at half of the fitted maximal effect
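Purified MLL-CXXC (added from a 7 uM solution) was preincubated 5 min at ambient with pinned compounds in 50 mM Tris-HCl pH 7.5, 50 mM NaCl, 1 mM DTT, 0.05% BSA. Fluorescein-labeled HOX-A9 DNA (50 nM solution) followed, 30 min, then polarization read.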
PINK1 expr mod = changes PINK1 expression | PINK1 immunofluorescence, high-content cytometry, 24 h | Potency, µM (top dose mostly 76.6 µM), for the others: at the highest dose activation (PINK1 increase), hits mostly activators | 410,000 compounds, 0.2% hits; active means well fitted activation curve with a large enough effect; inconclusive means small, poorly fitted or top-dose-only effect; cell line not stated here; further: potency means the concentration at half of the fitted maximal effect; % of control where 0% means no effect; nearly all actives have a fitted effect of over 65% in size
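Decision-based qHTS: stable cells, 24 h exposure to five compound concentrations, CCCP as control. Fixed cells stained for PINK1 plus nuclear, mitochondrial and cell markers, cytometer read.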
Active calls of the source: *; ? = inconclusive; . = no result given; ! = a repeat was not active; [ ] = another dose, or the depositor's remark.

SMILES	Menin-MLL FL inh	Epigenetic derep	ClpP mod	Menin-MLL TR inh	CXXC DNA block	PINK1 expr mod
COc1ccc(-c2nc(CSCC(=O)NCc3ccccc3Cl)c(C)o2)cc1OC	.	-1%	20µM*	.	.	1%
Cc1cccc(NC(=O)c2cc(-c3ccco3)nc3ccccc23)n1	0	4%	22µM*	11%	3%	22%
Cc1nn(C(C)(C)C)c(OC(=O)c2ccc3c(c2)OCO3)c1Sc1ccccc1	1	0%	32µM*	4%	10%	0%
CCOC(=O)c1c(NC(=O)c2ccoc2C)sc(C)c1C	0	-1%	8.9µM*	4%	4%	-1%
O=C(Nc1ccccc1-c1nnc(SCc2ccc(Cl)cc2)o1)c1ccccc1	2	1%	10µM*	9%	5%	0%
CC1=CC(c2ccc(Cl)cc2)n2nc(NS(=O)(=O)c3ccc(C)cc3)nc2N1 (stereo unspecified)	0	1%	22µM*	-4%	-7%	-5%[38.3 µM]
O=C1CC[C@@H](C(=O)NCC2Cc3cc(Cl)cc(-c4ccc5[nH]ccc5c4)c3O2)N1 (stereo partly specified)	.	.	.	.	.	0%
COc1cc(-c2ccc(Cl)cn2)cc2c1OCCN(S(=O)(=O)C[C@]13CC[C@H](CC1=O)C3(C)C)C2	.	.	.	.	.	-1%
Cc1ccc(CNc2cnccn2)cc1	1	-1%	14µM*	22%	3%	17%[38.3 µM]
O=C(NCc1ccc(F)cc1F)c1cc(COc2c(F)cccc2F)on1	3	0%	18µM*	?	5%	4%
C(=N\C(/N=C/c1ccco1)c1ccco1)/c1ccco1	4	0%	16µM*	-3%	-3%	0%
CCOC(=O)CNC(=O)Nc1ccccc1C(=O)OC	-3	-3%	28µM*	2%	-12%	0%
COc1ccc(NC(=O)Nc2ccc(OC)cc2)cc1	-1	0%	-4%	8%	11%	7%
Fc1ccc2[nH]c3c(NCc4ccco4)ncnc3c2c1	.	.	4%	.	.	0%
CNC(=S)N(Cc1cccs1)Cc1cc2cc(OC)c(OC)cc2[nH]c1=O	-1	0%	25µM*	1%	15%	3%
O=C(NCc1cccnc1)c1nn(-c2ccccc2F)nc1CO	.	2%	?	.	.	0%
Cc1ccc(C(=O)Nc2ccccc2)cc1S(=O)(=O)Nc1ccc(Br)cc1	.	-1%	-5%	.	.	?
CCOC(=O)C1CCN(S(=O)(=O)c2ccc(-c3cc(C(F)(F)F)n(C)n3)s2)CC1	2	0%	-14%	.	-3%	0%
CCSC(=O)N1CCN(/[N+]([O-])=N/Oc2ccc([N+](=O)[O-])cc2[N+](=O)[O-])CC1	.	.	.	.	.	5%
c1ccc(N2N=C(c3cccs3)CC2c2ccco2)cc1 (stereo unspecified)	9	0%	16µM*	?	-4%	2%
COc1ccc(C(=O)N(C)Cc2ccon2)cc1OC1CCN(C(C)C)CC1	.	.	2%	.	2%	3%
COc1ccc(C(CC(=O)O)c2cc(OC)c(OC)c(OC)c2)cc1OC (stereo unspecified)	.	.	32µM*	.	.	-1%
O=S1(=O)CCO[C@H]2CCCC[C@@H]2N1Cc1ccc(Cl)cc1	.	.	1%	.	.	.
CC(C)OC(=O)c1c(NC(=O)COc2cccc(Br)c2)sc2c1CCCC2	.	1%	-8%	.	.	1%
CCOCCCNC(=O)CN1C(=O)c2c(c3ccccc3n2C)C1c1ccc(OC)cc1 (stereo unspecified)	.	-2%	32µM*	.	.	0%
SMILES	Menin-MLL FL inh	Epigenetic derep	ClpP mod	Menin-MLL TR inh	CXXC DNA block	PINK1 expr mod
CN(C)c1nc(-c2cccs2)cc(C(F)(F)F)c1C#N	3	6%	.	.	-3%	3%
COc1ccc2c(c1)C(=O)N1[C@H]3c4cc(Cl)ccc4OC[C@@H]3[C@H](c3ccccc3)[C@]1(C)C(=O)N2	.	.	18µM*	.	.	3%
Cc1ccc(NC(=O)c2nc(S(C)(=O)=O)ncc2N(Cc2ccco2)Cc2cccs2)cc1C	.	-2%	-5%	.	.	0%
O=C(c1cc(-c2ccccc2)nc2ccccc12)N1N=C(C(F)F)CC1(O)C(F)F (stereo unspecified)	5	-1%	-8%	?	-4%	15%[38.3 µM]
COCc1ccc(O)c2ncccc12	5	4.5µM*	1%	-10%	-22%	1%
CCCn1c(=O)[nH]c(=O)c2c1nc(-c1ccc(OC(F)F)c(OC)c1)n2CCOC	6	-1%	25µM*	-2%	10%	2%
NC(=O)COc1ccc(NC(=O)OCc2ccccc2)cc1	3	0%	32µM*	15%	-1%	2%
CN(CCO)C(=O)c1cn(C2CCCN(Cc3cc4ccccc4s3)C2)nn1 (stereo unspecified)	.	.	.	.	.	0%
C=CCn1c(C)c(/C=C/c2cc[n+](C)cc2)c2ccccc21	?	.	.	-19%	?	?
COc1cc2c(cc1O)CCN[C@@]21CS[C@H]2c3c(OC(C)=O)c(C)c4c(c3C(COC1=O)N1C2C2c3c(cc(C)c(OC)c3O)CC([C@@H]1O)N2C)OCO4 (stereo partly specified)	-1	.	.	-1%	11%	.
CC(C)C1N=C2c3ccccc3N=C(SCC(=O)NCc3ccc(Cl)cc3)N2C1=O (stereo unspecified)	.	-3%	4%	.	.	0%
O=C(CSc1ccncc1)NCC1Cc2cccc(-c3cncnc3)c2O1 (stereo unspecified)	.	.	.	.	.	-1%
CCOc1cc(C(=O)Nc2cc(C)ccn2)cc(OCC)c1OCC	0	0%	0%	2%	-12%	1%
O=C(NCc1cccnc1)c1nn(-c2ccc(Cl)cc2)nc1CO	.	-1%	28µM*	.	.	0%
Cc1[nH]n(-c2ccccc2)c(=O)c1C=Nc1cccc(F)c1	8	0%	.	.	-19%	0%
Cc1cccc(C2N=C(N)Nc3nc4ccccc4n32)c1 (stereo unspecified)	5	-1%	25µM*!	.	-4%	2%
COc1ccc2c(c1)c1ncn(Cc3ccc(F)cc3)c(=O)c1n2C	6	3%	-5%	.	-15%	4%
CCOc1ccc(NC(=O)c2oc3ccccc3c2NC(=O)c2c(F)cccc2F)cc1	.	-3%	-6%	.	.	7%
CC(=O)Nc1cccc2cc(O)ccc12	.	.	.	.	.	1%
COc1ccc(C(=O)NC(=S)Nc2ccc(N3CCN(C(C)=O)CC3)cc2)cc1[N+](=O)[O-]	3	2%	-3%	.	-23%	-1%
Cc1cc(C)c2c(N)c3ccccc3nc2n1	1	?	65%	-28%	-18%	-4%
Cc1n[nH]c(=O)c2c(NC(=O)CSc3nnc(-c4ccncc4)n3C)oc(C)c12	.	.	32µM*	.	0%	-1%
